Measured values taken from PubChem BioAssay (NCI).
This is part of a sample that, as a whole, favours compounds with a hit. Of some 79,000 tested, about 15% had one in any assay. Unmarked numbers belong to inactive results. Activity calls are given as the source filed them. Rule as the data show it: active = growth inhibition above about 70%; inactive = the rest.

Test: NCI Yeast Anticancer Drug Screen. Data for the rad52 strain (AID 147);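 also: 0% = growth of vehicle-treated control cultures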
Conditions: S. cerevisiae rad52 mutant growth inhibition, stronger effect = higher value
Description: Growth inhibition of yeast strains with defined genetic alterations is measured as a screen for potential anti-cancer activity. Selected strains with alterations in DNA damage repair or cell cycle control were exposed to compounds and growth inhibition was measured relative to vehicle treated controls. The strain used in this assay is rad52

SMILES | growth inhibition (at 1.2 µM) | growth inhibition (at 3.7 µM) | growth inhibition (at 11.0 µM) | growth inhibition (at 33.0 µM) | growth inhibition (at 100.0 µM)
O=[N+]([O-])[O][Sn]([O][Sn]([O][N+](=O)[O-])([c]1ccccc1)[c]1ccccc1)([c]1ccccc1)[c]1ccccc1 | 6% | 9% | 13% | 32% | 57%
Cc1cccc2c(Cl)c3cccc(C)c3nc12 | 1% | -1% | 8% | 42% | 65%
O=C1C(=O)N(c2ccccc2)[C@@]2(c3ccccc3)C(=Nc3ccccc3)OC(c3ccccc3)=C12 | 0% | 0% | 3% | 4% | 40%
CN(C)CC(CN(C)C)C(=O)/C=C/c1ccc(Cl)cc1Cl | 0% | -1% | 14% | 98% (active) | 97% (active)
CCOC(=O)/C(=C/c1cccc(Cl)c1)N(CC)CC | 10% | 13% | 12% | 49% | 96% (active)
O=[N+]([O-])c1cccc2nc3ccccc3c(NCCCN3CCCCC3)c12 | 89% (active) | 95% (active) | 96% (active) | 97% (active) | 98% (active)
CCN(CC)CC(=O)c1ccc2cc(Cl)c3ccccc3c2c1 | 14% | 30% | 99% (active) | 98% (active) | 98% (active)
O=C1Nc2ccc(Br)cc2C1=Nc1ccc(Cl)cc1 | -20% | -12% | 9% | 42% | 64%
